Screening data from PubChem.
This is a sample that favours compounds with a hit; in the whole collection about 12% have one here.
FMDV inh: High Throughput Screening for Foot and Mouth Disease Virus Antivirals | FMDV antiviral cell-based qHTS | Potency, µM (titrated, usually from 57.9 µM), usual class: inhibitors | 410,000 tested, 1.2% active; calls by dose curve; tested in HEK293T cells; also: read-out not given here; nearly all actives have a fitted effect of over 45% in size
CHX counter: Cycloheximide Counterscreen for Small Molecule Inhibitors of Shiga Toxin | max response, % | cell reporter, cycloheximide protein synthesis inhibition counterscreen | 300,000 tested, 12% active; in the data active = max response mostly above about 13%, no sharp cut-off; inactive = mostly below about 14%; also: read at 38.3 µM for the half of the compounds with a filed dose
Shiga inhibitor: A qHTS for Small Molecule Inhibitors of Shiga Toxin. Vero cells, Shiga toxin protein synthesis inhibition reporter. AID 2315, 2010. 290,000 tested, 9.2% active. inhibition, % at 38.7 µM; in the data active = inhibition mostly above about 28%, no sharp cut-off; inactive = mostly below about 43%
Sm TGR inh: qHTS Assay for the Inhibitors of Schistosoma Mansoni Peroxiredoxins; Schistosoma mansoni thioredoxin glutathione reductase (TGR), Q962Y6; purified TGR, DTNB reduction, TNB absorbance 405 nm; Potency, µM (series often up to 114 µM), hits mostly inhibitors; 360,000 tested, 3% active; AID 485364, 2010; active = well fitted inhibition curve with a large enough effect; inconclusive = small, poorly fitted or top-dose-only effect; inactive = no such curve, though single readings can be large or run the other way; also: nearly all actives have a fitted effect of over 60% in size
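Kinetic colorimetric format: TGR-catalysed, NADPH-driven DTNB reduction monitored via TNB absorbance. Enzyme dispensed at 20 nM; compound exposure 15 min at room temperature before reaction start.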
Hits are given with their value; . = inactive; ? = inconclusive; / = no result given; + = active, no number.

SMILES	FMDV inh	CHX counter	Shiga inhibitor	Sm TGR inh
Cc1ccc(NC(=O)Cc2nc(CSc3nnc(-c4ccc5c(c4)OCO5)o3)cs2)cc1	.	.	98.0	.
Cc1c(NS(=O)(=O)c2ccc(C(C)(C)C)cc2)c(=O)n(-c2ccccc2)n1C	.	/	/	.
CCc1ccc(C(=O)NNc2ccc(Cl)cc2)cc1	.	48.0	58.7	.
O=C(N/N=C/c1ccc(Cl)cc1Cl)c1ccc2nc[nH]c2c1	.	24	53	.
Cn1c(=O)[nH]c(=O)c2c1nc(N1CCOCC1)n2Cc1ccccc1	.	/	/	.
CCCNC(=O)c1c(NC(=O)c2ccccc2)sc2c1CCC(C(C)(C)C)C2 (stereo not given)	.	/	/	.
c1ccc(COc2ccc(CNCc3cccs3)cc2)cc1	.	25.3	56.1	.
O=C1[C@@H]2Cc3c([nH]c4ccccc34)C(c3cccc(Br)c3)N2C(=O)CN1C1CCN(Cc2ccccc2)CC1 (stereo not given in full)	.	18	.	.
O=C(CBr)c1ccc([N+](=O)[O-])c(CS(=O)(=O)c2ccc(Cl)cc2)c1	.	.	.	5µM
O=C(NCC(=O)N1CCN(c2ccccc2)CC1)c1ccccc1	.	11	53	.
Cc1ccc(Cc2cnc(NC(=O)C3=NCCN3)s2)cc1	/	.	.	.
Clc1ccc(N2CCNCC2)nn1	.	.	.	.
CCOc1ccccc1NC(=O)C1CCN(S(=O)(=O)c2ccccc2)CC1	.	/	/	.
O=C(NCc1ccccc1F)c1cc(=O)[nH]c2ccccc12	.	.	.	.
O=c1oc2ccccc2c(Nc2cc3ccccc3cc2O)c1[N+](=O)[O-]	.	53	111	.
COc1ccc(C)cc1-n1cnc2cc(C(=O)NC3CCCC3)ccc21	.	/	/	.
COc1ccc(Oc2nc3c(c(=O)n(Cc4ccccc4Cl)c(=O)n3C)n2C)cc1	.	/	/	.
Cc1cc(O)c(C(=O)Cc2csc(C)n2)c(O)c1	.	39	83	.
Cc1cc(C(=O)CSc2n[nH]c(N)n2)c(C)n1-c1cccc(F)c1	/	20.5	72.9	?
Cc1cc(NC(=O)Nc2cc(Cl)ccc2C)no1	.	12.3	.	.
O=C(CSc1nc2ccccc2s1)N1CCCCC1	/	42.6	123.7	.
COc1ccc(CCNc2nnc(Sc3nnnn3-c3ccccc3)s2)cc1OC	28µM	.	.	.
COc1ccc2c(COC(=O)CNS(=O)(=O)c3ccccc3)cc(=O)oc2c1	.	/	/	/
CCC(Sc1nnc(-c2ccc(F)cc2)c(-c2ccc(F)cc2)n1)C(=O)NC1CCCC1 (stereo not given)	.	/	/	.
O=C(CCSc1nccn1Cc1ccccc1)N1CCOCC1	.	19	+	.
SMILES	FMDV inh	CHX counter	Shiga inhibitor	Sm TGR inh
Cc1cc(C)c(S(=O)(=O)NCC(c2ccco2)N2CCN(c3ccccc3)CC2)c(C)c1 (stereo not given)	.	/	/	.
CCCS(=O)(=O)NCc1c(C)ncc2c1CCN(C(=O)/C=C/c1ccc(F)cc1F)C2	.	/	/	/
CC(=O)c1c(C)[nH]c(C(=O)CSc2nnc(-c3ccco3)n2Cc2ccccc2)c1C	.	.	.	40µM
CCn1c(C)nc2cc(C(=O)NNC(=S)Nc3ccccc3Cl)ccc21	.	39.7	50.6	.
COc1cccc(OC)c1C(=O)O/N=C(\N)c1ccncc1	.	23	.	.
N#C/C(=C\c1ccc[nH]1)C(=O)c1ccccc1	.	33	99	.
Cc1cc(=O)[nH]c(N/N=C/C2=C(N3CCOCC3)C(=C\c3ccc(Cl)cc3)/CC2)n1	?	.	.	25.1µM
Cc1ccc(Nc2nc(CSc3nnc(-c4ccncc4)n3C)cs2)cc1	.	25	54	.
CCC(CC)C(=O)Nc1ccc2nc(SCC(=O)N3c4ccccc4CC3C)sc2c1 (stereo not given)	.	/	/	.
Cc1c(C(=O)NC(C)(C)C)sc2ncnc(NCCN(C)C)c12	.	/	/	/
CCOC(=O)C1CCCN(C(=O)/C=C/c2ccc(Cl)cc2)C1 (stereo not given)	.	.	.	.
CC(=O)CSc1nc(-c2ccccc2)[nH]c1S(=O)(=O)c1ccc(C)cc1	.	/	/	.
COc1ccc(C(=O)NCC(C)(C)N2CCOCC2)cc1S(=O)(=O)NCc1ccc(Cl)cc1	.	/	/	/
N#Cc1ccc(C(=O)Nc2ccn(-c3ccccc3)n2)cc1	.	.	.	.
O=C(NCC(=O)N1CCOCC1)c1ccc(Cl)cc1	.	17.8	.	.
Cc1cccc(NC(=O)c2ccc(-c3ccccc3[N+](=O)[O-])o2)c1	.	31	61	3.5µM
CCCCc1cc(O)c(CCCC)c(O)c1	.	39	40	.
CCCCC(=O)N/C(N)=N/c1nc2ccccc2o1	.	43	36	.
O=C(NCc1ccccc1Cl)c1cc(=O)[nH]c2ccccc12	.	.	.	50.1µM
CCOC(=O)c1cnc2ccc(OCC)cc2c1NCc1cccnc1	.	27	42	.
Cc1ccc(-n2cc(CNCCc3ncc(C)[nH]3)c(-c3ccc(F)cc3)n2)cc1	.	14.0	.	.
O=C(Nc1ccc2c(c1)OCCO2)c1c(F)c(F)c(F)c(F)c1F	.	17	.	.
COC(=O)c1ccccc1-c1cc(C)cc2c1OC(CNC(=O)c1cc(C)on1)C2 (stereo not given)	.	/	/	/
COCCCNC(=O)CSc1c2c(nc3ccc(Cl)cc13)CCCC2	28.2µM	.	.	.
COc1ccc2nc(/C=N/NC(=O)CCCCCNC(=O)OC(C)(C)C)ccc2c1	.	41	.	.
SMILES	FMDV inh	CHX counter	Shiga inhibitor	Sm TGR inh
CSc1nc2sc3c(c2c(=O)n1Cc1ccccc1)CCC(C(C)(C)C)C3 (stereo not given)	?	/	/	.
CN(C)C1(CNC(=O)C2CCN(S(=O)(=O)c3cc(Cl)ccc3Cl)CC2)CCCCC1	.	.	.	25.1µM
CCn1cc2nc(SCc3cccc(C(F)(F)F)c3)n(Cc3ccc(C)cc3)c(=O)c2n1	.	/	/	.
O=C(COC(=O)/C=C/c1ccc(Br)o1)Nc1ccccc1F	/	.	.	79µM
CCC(=O)C1=C(c2ccc(OC)c(OC)c2)N(C(=O)CC)n2c(CC)nnc2S1	?	.	.	?
COc1ccc(C(=O)NC(=S)Nc2ccc(S(=O)(=O)Nc3cc(C)on3)cc2)cc1OC	.	.	.	18µM
CCN1C(=O)CC(N2CCN(c3ccc(C(=O)c4ccncc4)cc3)CC2)C1=O (stereo not given)	.	.	.	.
CC1CCCCC12NC(=O)N(CC(=O)NC(=O)Nc1ccc3c(c1)OCCO3)C2=O (stereo not given)	.	33	105	71µM
COC(=O)CCC(=O)OC1(C)C(=O)C2=CN(C(CO)CO)C(c3ccc(OC)cc3)=CC2=C(Br)C1=O (stereo not given)	/	.	.	?
COc1ccc(CNC(=O)C2COc3ccccc3O2)c(OC)c1 (stereo not given)	.	30.5	103.1	.
Cc1cccc(C(CC(=O)N2CCCCC2)c2ccccc2)c1O (stereo not given)	.	.	.	28µM
Cc1ccc(/C=N/n2nnnc2N)cc1	.	/	/	/
O=C(Nc1nnc(S(=O)(=O)N2CCCc3ccccc32)s1)c1ccccc1Br	.	/	/	.
COCCCNC(=O)CS(=O)(=O)Cc1nc(-c2ccccc2C)oc1C	.	.	.	50.1µM
Cc1occc1C(=O)N/N=C/c1cnn(C)c1C	.	33	62	.
O=C(COC(=O)c1ccco1)Nc1nc2c(F)c(F)c(F)cc2s1	.	.	.	.
Cc1cc(C)n(C(C)CC(=O)Nc2ccc(C)c(F)c2)n1 (stereo not given)	.	/	/	.
COc1cc(C(=O)NCCSc2c(-c3ccccc3)[nH]c3ccccc23)cc(OC)c1OC	?	/	/	.
